Only some compounds are listed: those with a hit (about 2.1% of all), similar ones and a draw of the others.
KLF5 inh: inhibitors of KLF5 expression | DLD-1 KLF5 promoter-luciferase reporter, luminescence | inhibition, % at 5 µM | actives 0.23% (n = 290,000);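 active = inhibition above a per-plate limit of that plate's mean compound inhibition plus 3 SD, cut at about 60% in these data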;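 note: 0% = DMSO wells and 100% = LY294002 at 200 µM; higher means less KLF5 promoter-driven luciferase light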
BaF3 parental: parental Ba/F3 viability inhibition as JAK2V617F counter-screen; actives 1.1% (n = 220,000); inhibition, % at 5.6 µM; CellTiter-Glo ATP luminescence;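 active = inhibition above a per-campaign cutoff, the mean inhibition of all tested compounds plus 3 SD, cut at about 27% in these data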;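 note: 0% = DMSO wells and 100% = JAK Inhibitor I control wells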
Ba/F3 V617F tox: reduce viability of Ba/F3 cells dependent on JAK2V617F. Ba/F3 EpoR-JAK2V617F viability, ATP luminescence. inhibition, % at 5.6 µM. actives 1.1% (n = 220,000). AID 1446;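 active = inhibition above the campaign mean plus 3 SD over all tested compounds, cut at about 24% in these data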;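 note: cytokine-independent growth of Ba/F3 cells driven by EpoR plus mutant JAK2; 0% = DMSO-treated cells and 100% = JAK inhibitor I control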
APP transl inh: APP translation inhibition; actives 0.82% (n = 190,000); inhibition, % at 2 µM; SH-SY5Y APP 5'UTR-luciferase reporter, luminescence;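 active = inhibition above a set limit, derived from the sample mean plus 3 SD, cut at about 45% in these data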
IEC-6 tox: IEC-6 cytotoxicity, counter-screen for KLF5 inhibitors. actives 0.78% (n = 290,000). inhibition, % at 5 µM. luminescence viability. AID 1825; in the data active = inhibition above about 22%;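 note: 0% = plate median of test compound wells and 100% = cytotoxic reference compound wells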
aSyn UTR inh: MLPCN primary screen, SNCA 5' untranslated region; inhibition, % (tested at 7.5 µM); AID 1813; alpha-synuclein 5'UTR reporter, inhibitor activity; actives 0.82% (n = 300,000); in the data active = inhibition above about 60%;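 note: H4 neuroglioblastoma cells stably carrying SNCA 5'UTR luciferase fusion; 0% = DMSO wells and 100% = positive control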
* hit, by the source's call; x = not tested or not shown.

SMILES	KLF5 inh	BaF3 parental	Ba/F3 V617F tox	APP transl inh	IEC-6 tox	aSyn UTR inh
CCOC(=O)N1CCN(C(=O)c2nn(C)c3c2CSc2ccccc2-3)CC1	-31	x	x	x	-4	-15
Cc1ccc(CNC(=O)[C@@H](NC(=O)C2CCN(C(=O)[C@@H](N)CC(C)C)CC2)C(C)C)cc1	-13	x	x	x	-1	21
COc1ccc(N2CC(C(=O)N/N=C/c3ccc(C)cc3)CC2=O)cc1 (configuration not stated)	21	5	7	83*	16	-23
Cc1ccc2cc(CN(Cc3ccco3)S(=O)(=O)c3c(C)ccc4nsnc34)c(=O)[nH]c2c1	27	5	3	1	4	48
Cc1ccc(NC(=S)N=Nc2c(O)n(C)c3ccc(S(=O)(=O)N4CCOCC4)cc23)cc1	7	7	2	69*	5	75*
COc1ccc(CN(C)C(=O)CCCNC(=O)c2ccc(Cl)cc2)cc1	-11	x	x	x	-2	-12
Cc1cc(N2C(=O)C=CC2=O)c([N+](=O)[O-])cc1C	-22	3	-2	62*	5	21
CCc1ccc(-c2nc(C(N)=O)c3[nH]c(=O)n(-c4ccccc4OC)c3n2)cc1	-26	10	2	95*	-1	82*
CC(C)(C)OC(=O)N1CCC(C(=O)N[C@H](C(=O)O)c2ccccc2)(c2ccccc2)CC1	-19	x	x	x	0	-3
Fc1ccc(/C=C2\CCCC3=C2Nc2ncnn2C3c2ccc(F)cc2)cc1 (configuration not stated)	-4	6	-1	56*	-5	11
CCC1(c2ccccc2)NC(=O)N(CC(=O)Nc2ccc3c(C)cc(=O)oc3c2)C1=O (configuration not stated)	x	x	x	x	x	4
COc1ccc(C(=O)Nn2c(SCC(=O)NC3CCCC3)nc3ccccc3c2=O)cc1	-82	13	9	-73	7	-50
CC(=O)c1cccc(OCC(O)CNCC2COc3ccccc3O2)c1 (configuration not stated)	-24	x	x	x	-1	-4
Brc1ccc(-c2nc(-c3ccccn3)no2)o1	-25	6	1	-92	7	80*
Cc1ccc(/C=C2/Sc3ccc(C(=O)NCCN4CCOCC4)cc3NC2=O)cc1	-19	x	x	x	4	-13
C[n+]1ccc(/C=C/c2ccc(Br)cc2)cc1	-18	83*	79*	-8	-2	-40
COC(=O)c1ccc2nc(-c3ccc4c(c3)OCO4)cn2c1	-95	5	0	-90	-1	95*
N#CC(Sc1ccccn1)c1ccc(Cl)cc1 (configuration not stated)	-18	53*	26*	12	2	-6
COc1ccc(-c2cc(-c3cccs3)c(C#N)c(SCC(=O)NCc3ccco3)n2)cc1	-17	7	7	96*	0	x
FC(F)Oc1ccc(-c2csc(Cc3nnc4n3CCCCC4)n2)cc1	11	3	6	0	6	21
COc1ccccc1NS(=O)(=O)c1cc(NC(=O)Nc2cccc(C)c2)ccc1N1CCCCC1	-18	8	1	-27	-15	-8
Cc1ccc(SCC(=O)Nc2ccc3c(c2)C(=O)N(C)C3=O)cc1	-32	x	x	x	-2	-4
CN1/C(=C\C(=O)C[n+]2ccc3ccccc3c2)C(C)(C)c2ccccc21	22	42*	41*	-20	2	-31
Cc1cc(C)c2sc(N(CCCN(C)C)C(=O)c3ccc(S(=O)(=O)N4CCc5ccccc5C4)cc3)nc2c1	x	x	x	x	x	30
CC1=NNC(=O)C1CCC(=O)N/N=C/C(Br)=C/c1ccccc1 (configuration not stated)	20	2	-1	82*	2	-2
SMILES	KLF5 inh	BaF3 parental	Ba/F3 V617F tox	APP transl inh	IEC-6 tox	aSyn UTR inh
C[n+]1cc(-c2ccccc2)n2c1CCCCC2	-33	64*	65*	-8	1	11
c1ccc2c(c1)NCC1CCCN21 (configuration not stated)	-8	x	x	x	3	3
COc1ccc(CCNc2nc(-c3sc(C)nc3C)cs2)cc1OC	-19	4	-1	55*	1	18
COC(=O)CN(C#N)c1nc(OC)nc(N(C)C)n1	-18	5	-2	-3	-4	-4
O=C(Nc1ccc(Cl)cn1)c1ccc([N+](=O)[O-])o1	-23	-1	1	47*	7	-17
c1ccc(-c2cn(-c3ccccc3)c3[n+]2CCS3)cc1	-8	63*	69*	-5	-2	-3
CCc1ccc(-c2nc(CSCC(=O)NC3CC3)c(C)o2)cc1	42	x	x	x	-6	71*
Cc1ccc(OCCSc2nc3ccccc3n2CC(=O)O)cc1C	-28	x	x	x	1	2
CC(C)=CCc1c(O)cc2oc3c(CC=C(C)C)c(O)c(O)c(CC=C(C)C)c3c(=O)c2c1O	x	x	x	x	x	62*
COc1ccc(CCn2c(N)c(C(=O)NCc3ccco3)c3nc4ccccc4nc32)cc1	-18	38*	37*	-6	2	-3
COc1cccc(C(=O)C2=NN(C(C)=O)CC2c2ccco2)c1 (configuration not stated)	-48	38*	-5	-3	4	18
COc1ccc(/C=C2\SC(=S)N(CCC(=O)NC3C=CS(=O)(=O)C3)C2=O)cc1 (configuration not stated)	-36	x	x	x	1	66*
Cc1cccnc1NC(=O)c1ccc(NS(=O)(=O)/C=C/c2ccccc2)cc1	x	x	x	x	x	5
Cc1ccc(NC(=O)CSc2nnc3ccc(-c4ccncc4)nn23)cc1	x	x	x	x	x	10
CCCn1cc(CN2CCCC(C(=O)c3ccc4c(c3)OCO4)C2)c(C)n1 (configuration not stated)	-6	x	x	x	0	-5
COc1ccc(NC(=O)CSc2nnc(NC(=O)C3CC3)s2)cc1OC	-19	x	x	x	2	3
Cc1c(C(=O)O)[nH]c2c1C(=O)CC(c1ccccc1)C2 (configuration not stated)	-1	2	-2	-10	3	-13
Fc1cccc(NCCc2c[nH]c3ccccc23)n1	-28	x	x	x	-2	-101
N#CC1=C2SCN(c3ccccc3)CN2C(=O)CC1c1ccccc1Cl (configuration not stated)	-13	39*	2	0	5	-16
Cc1c(C(=O)C(=O)N2CC=C(c3ccccc3)CC2)c2ccccc2n1C	38	28*	77*	82*	47*	55
O=C(N/N=C/c1ccc([N+](=O)[O-])o1)c1ccc2c(c1)OCO2	-17	x	x	x	1	94*
O=[N+]([O-])c1ccc(Oc2c(F)c(F)nc(N3CCCC3)c2F)cc1	-6	5	-1	83*	0	22
O=C(Nc1cccc(-c2cn3cccnc3n2)c1)c1ccc(Br)o1	-24	6	4	54*	4	-50

Screening results as filed in PubChem.
